# Data reported in PubChem BioAssay (Tox21).
# Where “and” joins values, the source holds several entries; their conditions need not be identical. Equal values may be shown once. Results filed as inconclusive are left out. Entries that show only a call come without a potency. The source holds several records for some structures; these can differ, active in one and inactive in another. Calls of active or inactive are those of the source. Unless noted, calls follow the shape of the full dose curve.
# Columns and labels:
# [1] = qHTS assay to identify small molecule agonists of the sonic hedgehog signaling (Shh) pathway (AID 1259368);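 also: NIH/3T3-derived 3T3Gli1-Luc cells carrying a stable Gli1-driven firefly luciferase reporter; series mostly up to about 92 µM; nearly all actives have a fitted effect of over 15% in size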
# Outline: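 Stable NIH/3T3 Gli1-Luc reporter clone; 24 hr cpd exposure after a 4 hr settling period; luminescence endpoint.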
# [2] = qHTS assay to identify small molecule antagonists of the sonic hedgehog signaling (Shh) pathway (AID 1259369); also: nearly all actives have a fitted effect of over 45% in size; also: potency is read from the fitted curve at half-maximal effect
# Outline: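 Gli1 transcriptional reporter (firefly Luc) in NIH/3T3 background, conditioned-medium activated. 24hr exposure, luminescence endpoint.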
# [3] = target: Estrogen receptor beta (Homo sapiens) (UniProt Q92731); test: qHTS assay to identify small molecule agonists of the estrogen receptor beta (ER-beta) signaling pathway (AID 1259377; active = well fitted activation curve with a large enough effect in the signal ratio in the repeat runs, not every such curve was filed as active; the % refers to the signal ratio)
# Chain of Estrogen receptor beta (Homo sapiens) (Q92731 whole entry, looked up): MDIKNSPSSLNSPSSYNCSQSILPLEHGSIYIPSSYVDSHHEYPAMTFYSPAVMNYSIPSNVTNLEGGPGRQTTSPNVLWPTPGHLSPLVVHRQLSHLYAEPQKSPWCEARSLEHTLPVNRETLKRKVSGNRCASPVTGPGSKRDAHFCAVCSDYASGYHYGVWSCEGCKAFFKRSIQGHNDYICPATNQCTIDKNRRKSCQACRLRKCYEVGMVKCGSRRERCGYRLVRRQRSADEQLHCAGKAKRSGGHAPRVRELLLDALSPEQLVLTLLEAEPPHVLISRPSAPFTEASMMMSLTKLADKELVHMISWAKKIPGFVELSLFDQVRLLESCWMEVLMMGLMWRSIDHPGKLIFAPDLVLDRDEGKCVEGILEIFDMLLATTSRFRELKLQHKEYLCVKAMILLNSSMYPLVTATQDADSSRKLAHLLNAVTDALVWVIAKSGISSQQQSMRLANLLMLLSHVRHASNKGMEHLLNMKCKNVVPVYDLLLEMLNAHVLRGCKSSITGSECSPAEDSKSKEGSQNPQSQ
# Outline: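 ER-beta-UAS-bla HEK293T (GripTite) cells carrying a UAS-driven beta-lactamase reporter, in medium with 2% charcoal-stripped FBS, were exposed to compounds for 16 hr at 37C; LiveBLAzer B/G FRET substrate was then added and fluorescence read after 2 hours at room temperature.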
# [4] = target: Estrogen receptor beta (Homo sapiens) (UniProt Q92731); test: qHTS assay to identify small molecule antagonists of the estrogen receptor beta (ER-beta) signaling pathway (AID 1259378; active = well fitted inhibition curve with a large enough effect in the signal ratio in the repeat runs, not every such curve was filed as active; the % refers to the signal ratio)
# Outline: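 Antagonist mode: compounds added to beta-lactamase reporter HEK293T ER-beta-UAS cells stimulated with E2 (1nM final), 16 hr at 37C. LiveBLAzer B/G FRET substrate, 2 hours room temperature, fluorescence read-out.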
# [5] = qHTS assay to identify small molecule agonists of the androgen receptor (AR) signaling pathway in the presence of an antagonist - cell viability counter screen (AID 1259379; active = well fitted curve in the direction sought with a large enough effect in the repeat runs; an effect the other way counts as inactive or inconclusive; also: nearly all actives have a fitted effect of over 25% in size; also: potency is read from the fitted curve at half-maximal effect)
# Outline: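 Counter screen for cell viability run in parallel with the AR agonist-mode luciferase assay. MDA-kb2 cells were co-treated with nilutamide (3.0uM final) and compounds, then incubated 16 hr at 37C, and CellTiter-Fluor fluorescence was measured.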
# [6] = qHTS assay to identify small molecule agonists of the estrogen receptor beta (ER-beta) signaling pathway - cell viability counter screen (AID 1259380; active = well fitted curve in the direction sought with a large enough effect in the repeat runs; an effect the other way counts as inactive or inconclusive; also: nearly all actives have a fitted effect of over 30% in size)
# Outline: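 In this qHTS counter screen, HEK293T cells carrying an ER-beta/UAS beta-lactamase reporter, grown in 2% charcoal-stripped FBS, received compound for 16 hr; ATP-based CellTiter-Glo luminescence was then read after 30 min at room temperature.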
# [7] = qHTS assay to identify small molecule antagonists of the estrogen receptor beta (ER-beta) signaling pathway - cell viability counter screen (AID 1259382; active = well fitted curve in the direction sought with a large enough effect in the repeat runs; an effect the other way counts as inactive or inconclusive; also: series mostly up to about 92 µM; nearly all actives have a fitted effect of over 55% in size)
# Outline: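 HEK293T ER-beta-UAS-bla, 2% charcoal-stripped FBS; compounds + 1nM E2 16 hr 37C; CellTiter-Glo luminescence, 30 min RT.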
# [8] = qHTS assay to identify small molecule agonists or antagonists of the thyroid stimulating hormone receptor (TSHR) signaling pathway - wild type cell line counter screen (AID 1259384)
# Outline: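 Counter screen in untransfected Hek293: compounds (15-point titration, triplicate) plus phosphodiesterase inhibitor Ro20-1724 added after 18 h plating; 30 min RT. Intracellular cAMP via competitive d2/cryptate immunoassay, 1 h incubation.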
# [9] = target: Thyrotropin receptor (Homo sapiens) (UniProt P16473); test: qHTS assay to identify small molecule antagonists of the thyroid stimulating hormone receptor (TSHR) signaling pathway (AID 1259385); also: nearly all actives have a fitted effect of over 20% in size
# Chain of Thyrotropin receptor (Homo sapiens) (P16473 whole entry, looked up): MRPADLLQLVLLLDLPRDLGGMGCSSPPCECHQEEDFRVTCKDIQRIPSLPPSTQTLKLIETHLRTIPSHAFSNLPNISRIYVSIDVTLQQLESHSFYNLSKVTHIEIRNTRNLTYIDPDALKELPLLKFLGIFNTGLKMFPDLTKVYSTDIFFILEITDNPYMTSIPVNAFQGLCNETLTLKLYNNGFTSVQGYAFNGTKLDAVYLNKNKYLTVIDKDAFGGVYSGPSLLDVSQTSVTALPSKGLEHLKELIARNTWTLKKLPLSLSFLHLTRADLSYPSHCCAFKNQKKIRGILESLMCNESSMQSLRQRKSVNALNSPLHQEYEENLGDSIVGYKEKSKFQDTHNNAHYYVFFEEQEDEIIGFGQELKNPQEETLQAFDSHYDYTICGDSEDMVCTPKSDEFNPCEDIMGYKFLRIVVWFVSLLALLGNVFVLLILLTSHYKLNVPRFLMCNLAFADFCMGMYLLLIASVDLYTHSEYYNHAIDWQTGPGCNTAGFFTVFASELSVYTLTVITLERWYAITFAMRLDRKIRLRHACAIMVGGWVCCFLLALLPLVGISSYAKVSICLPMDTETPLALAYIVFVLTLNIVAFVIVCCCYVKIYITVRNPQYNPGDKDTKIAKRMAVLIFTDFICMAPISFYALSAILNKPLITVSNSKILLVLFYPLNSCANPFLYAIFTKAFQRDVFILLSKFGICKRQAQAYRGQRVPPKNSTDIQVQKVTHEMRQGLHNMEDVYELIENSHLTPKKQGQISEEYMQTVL
# Outline: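 Antagonist mode: compound-treated TSHR-expressing HEK293 cells were stimulated with 1.5 ng/mL TSH (final) in presence of Ro20-1724 for 30 min at RT. HTRF cAMP detection after 1 h; each compound tested at 15 concentrations, triplicate.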
# [10] = qHTS assay to identify small molecule agonists of the estrogen receptor alpha (ER-alpha) signaling pathway in the presence of an antagonist - cell viability counter screen (AID 1259386; active = well fitted curve in the direction sought with a large enough effect in the repeat runs; an effect the other way counts as inactive or inconclusive;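 also: cells exposed to compounds for 22 h at 37 °C before the viability read; nearly all actives have a fitted effect of over 30% in size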; also: potency is read from the fitted curve at half-maximal effect)
# Outline: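 Steps: 5-day stripped-FBS culture; seed and incubate 24hr; add ICI-182,780 (10.0nM final); pin 15-point compound titration; incubate 22hr at 37C; add CellTiter-Fluor at 21hr; read fluorescence.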
# [11] = target: Progesterone receptor (Homo sapiens) (UniProt P06401); test: qHTS assay to identify small molecule agonists of the progesterone receptor (PR) signaling pathway (AID 1346784); also: nearly all actives have a fitted effect of over 30% in size
# Chain of Progesterone receptor (Homo sapiens) (P06401 whole entry, looked up): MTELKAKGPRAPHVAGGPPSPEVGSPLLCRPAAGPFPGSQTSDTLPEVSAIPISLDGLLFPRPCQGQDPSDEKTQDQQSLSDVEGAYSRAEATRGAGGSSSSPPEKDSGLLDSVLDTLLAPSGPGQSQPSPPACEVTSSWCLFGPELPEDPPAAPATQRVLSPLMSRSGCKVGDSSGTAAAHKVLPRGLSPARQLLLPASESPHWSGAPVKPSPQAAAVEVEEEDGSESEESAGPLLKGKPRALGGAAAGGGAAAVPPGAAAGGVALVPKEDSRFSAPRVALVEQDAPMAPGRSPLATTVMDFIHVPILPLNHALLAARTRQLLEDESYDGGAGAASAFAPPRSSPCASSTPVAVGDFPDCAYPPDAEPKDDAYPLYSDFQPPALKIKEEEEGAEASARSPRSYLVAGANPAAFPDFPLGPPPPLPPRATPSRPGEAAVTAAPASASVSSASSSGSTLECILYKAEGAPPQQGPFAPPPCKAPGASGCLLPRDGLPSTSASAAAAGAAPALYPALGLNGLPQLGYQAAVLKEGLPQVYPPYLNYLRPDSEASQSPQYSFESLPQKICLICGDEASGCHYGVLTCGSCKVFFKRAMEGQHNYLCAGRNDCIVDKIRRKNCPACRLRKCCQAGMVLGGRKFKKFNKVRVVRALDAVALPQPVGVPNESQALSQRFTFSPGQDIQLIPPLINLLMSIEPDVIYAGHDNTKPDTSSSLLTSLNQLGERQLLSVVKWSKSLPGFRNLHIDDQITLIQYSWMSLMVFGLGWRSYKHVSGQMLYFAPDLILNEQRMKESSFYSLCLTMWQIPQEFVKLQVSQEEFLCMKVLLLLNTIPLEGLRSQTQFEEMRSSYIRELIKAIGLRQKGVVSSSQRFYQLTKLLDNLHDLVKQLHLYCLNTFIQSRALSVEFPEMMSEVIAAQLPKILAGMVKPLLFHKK
# Outline: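 PR-UAS-bla HEK 293T cells carrying a UAS-driven beta-lactamase reporter were seeded in medium with 2% charcoal-stripped FBS, preincubated 6 hr at 37C, then exposed to compounds in DMSO for 16 hr; agonism was read by LiveBLAzer B/G FRET fluorescence.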
# [12] = qHTS assay to identify small molecule agonists of the progesterone receptor (PR) signaling pathway - cell viability counter screen (AID 1346799); also: nearly all actives have a fitted effect of over 45% in size
# Outline: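 PR-UAS-bla HEK293T cells, 3,000 per well in medium with 2% charcoal-stripped FBS, were preincubated 6 hr at 37C, then exposed to compounds for 16 hr; viability was read as CellTiter-Glo luminescence after 30 min at room temperature.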
# [13] = qHTS assay to identify small molecule antagonists of the TGF-beta/Smad signaling pathway - cell viability counter screen (AID 1346824; active = well fitted curve in the direction sought with a large enough effect in the repeat runs; an effect the other way counts as inactive or inconclusive; also: nearly all actives have a fitted effect of over 50% in size)
# Outline: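 Cytotoxicity counter-screen run in the same wells as the beta-lactamase Smad reporter read: CellTiter-Glo luminescence after 30 min at room temperature. HEK 293T SBE-bla cells had 5 hr compound exposure at 37 C with TGF-beta1 (0.25 ng/mL stock).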
# [14] = qHTS assay to identify small molecule agonists of the TGF-beta/Smad signaling pathway (AID 1346859; active = well fitted activation curve with a large enough effect in the signal ratio in the repeat runs, not every such curve was filed as active; the % refers to the signal ratio; also: series mostly up to about 77 µM)
# Outline: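 HEK 293T cells stably carrying a beta-lactamase reporter driven by the Smad binding element were seeded overnight, exposed to DMSO-dissolved compounds for 5 hr at 37 C, 5% CO2, then loaded with FRET substrate for 2 hr at room temperature.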
# [15] = target: Thyrotropin-releasing hormone receptor (Homo sapiens) (UniProt P34981); test: qHTS assay to identify small molecule antagonists of the thyrotropin-releasing hormone receptor (TRHR) signaling pathway (AID 1346877; active = well fitted inhibition curve with a large enough effect in the repeat runs, not every such curve was filed as active; also: series mostly up to about 51 µM)
# Chain of Thyrotropin-releasing hormone receptor (Homo sapiens) (P34981 whole entry, looked up): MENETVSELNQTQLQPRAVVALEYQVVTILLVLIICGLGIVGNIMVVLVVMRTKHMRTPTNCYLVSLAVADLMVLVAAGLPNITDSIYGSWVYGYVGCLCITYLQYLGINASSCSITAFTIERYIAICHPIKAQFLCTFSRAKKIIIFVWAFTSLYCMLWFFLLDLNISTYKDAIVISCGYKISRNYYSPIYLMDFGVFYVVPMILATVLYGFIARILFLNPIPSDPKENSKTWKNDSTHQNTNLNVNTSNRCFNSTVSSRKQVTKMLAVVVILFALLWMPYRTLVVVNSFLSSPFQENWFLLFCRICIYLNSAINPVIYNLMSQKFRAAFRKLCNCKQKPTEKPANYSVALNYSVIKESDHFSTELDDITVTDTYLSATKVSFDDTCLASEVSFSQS
# Outline: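 Human TRHR in HEK293 cells; inhibition of the intracellular calcium rise triggered by 1 nM TRH was followed by fluorescence over 3 min. Compounds were run at 15 concentrations, three replicates each.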
# [16] = qHTS assay to identify small molecule agonists of the TGF-beta/Smad signaling pathway - cell viability counter screen (AID 1346829; active = well fitted curve in the direction sought with a large enough effect in the repeat runs; an effect the other way counts as inactive or inconclusive; also: top concentration of the series differs between compounds; nearly all actives have a fitted effect of over 45% in size)
# Outline: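 Here the cytotoxicity of library compounds is measured in SBE-bla HEK 293T cells treated for 5 hr, using CellTiter-Glo added to wells already read for the beta-lactamase reporter.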
# [17] = target: Estrogen receptor (Homo sapiens) (UniProt P03372); test: qHTS assay to identify small molecule agonists of the estrogen receptor alpha (ER-alpha) signaling pathway in the presence of an antagonist (AID 1259383); also: top concentration of the series differs between compounds; nearly all actives have a fitted effect of over 15% in size
# Chain of Estrogen receptor (Homo sapiens) (P03372 whole entry, looked up): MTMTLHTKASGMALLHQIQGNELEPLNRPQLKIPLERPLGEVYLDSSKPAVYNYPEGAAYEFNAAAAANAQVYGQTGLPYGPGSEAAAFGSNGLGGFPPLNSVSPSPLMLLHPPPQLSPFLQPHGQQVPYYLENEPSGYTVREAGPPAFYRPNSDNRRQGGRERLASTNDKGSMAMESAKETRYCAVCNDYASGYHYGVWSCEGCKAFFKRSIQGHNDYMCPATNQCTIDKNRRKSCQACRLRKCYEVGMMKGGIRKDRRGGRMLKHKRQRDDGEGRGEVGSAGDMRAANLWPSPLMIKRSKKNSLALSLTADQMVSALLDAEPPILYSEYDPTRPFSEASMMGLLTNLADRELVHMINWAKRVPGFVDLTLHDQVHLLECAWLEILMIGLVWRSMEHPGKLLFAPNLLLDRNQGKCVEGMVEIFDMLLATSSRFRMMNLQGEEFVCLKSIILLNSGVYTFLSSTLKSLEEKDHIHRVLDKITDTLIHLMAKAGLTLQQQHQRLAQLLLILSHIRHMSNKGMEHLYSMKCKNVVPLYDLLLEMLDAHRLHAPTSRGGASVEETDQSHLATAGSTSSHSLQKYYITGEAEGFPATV
# Outline: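 ER-alpha agonism measured under antagonist challenge: 10.0nM ICI-182,780 (final) plus compound, 15 concentrations, 22hr, VM7Luc4E2 ERE-luciferase cells. Read by luminescence.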
# [18] = target: Progesterone receptor (Homo sapiens) (UniProt P06401); test: qHTS assay to identify small molecule antagonists of the progesterone receptor (PR) signaling pathway (AID 1346795; active = well fitted inhibition curve with a large enough effect in the signal ratio in the repeat runs, not every such curve was filed as active; the % refers to the signal ratio)
# Outline: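 PR-UAS-bla HEK293T cells carrying a UAS-driven beta-lactamase reporter were plated in medium with 2% charcoal-stripped FBS and rested 6 hr at 37C. Compounds were added with 1 nM R5020 (final) for 16 hr, then FRET substrate loaded 2 hr at room temperature.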
# [19] = qHTS assay to identify small molecule antagonists of the progesterone receptor (PR) signaling pathway - cell viability counter screen (AID 1346798; active = well fitted curve in the direction sought with a large enough effect in the repeat runs; an effect the other way counts as inactive or inconclusive; also: series mostly up to about 92 µM; nearly all actives have a fitted effect of over 50% in size)
# Outline: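 PR-UAS-bla HEK293T cells in medium with 2% charcoal-stripped FBS were treated with compounds plus R5020 for 16 hr at 37C. Cell viability was then read by CellTiter-Glo luminescence after 30 min at room temperature in the same wells.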
SMILES,outcome [1],Potency [2],outcome [3],Potency [4],Potency [5],Potency [6],Potency [7],outcome [8],outcome [9],Potency [10],Potency [11],Potency [12],outcome [13],outcome [14],outcome [15],Potency [16],Potency [17],outcome [18],Potency [19]
O=C(O)c1cc(N=Nc2ccc(S(=O)(=O)Nc3ccccn3)cc2)ccc1O,inactive,inactive,inactive,inactive,30.7 µM (active) and 30.6 µM (active),inactive,inactive,inactive,inactive,61.3 µM (active) and 30.6 µM (active) and 29.8 µM (active),inactive,inactive,inactive,inactive,–,–,–,–,–
NC(=O)NC1NC(=O)NC1=O (stereo not given),inactive,inactive,–,–,inactive,inactive,inactive,inactive,inactive,inactive,inactive,inactive,inactive,–,inactive,–,–,–,–
CNC[C@H](O)c1cccc(O)c1,inactive,inactive,inactive,inactive,inactive,inactive,inactive,inactive,inactive,inactive,inactive,inactive,inactive,–,–,inactive,–,–,–
O=C(O)c1[nH]n(-c2ccc(S(=O)(=O)O)cc2)c(=O)c1N=Nc1ccc(S(=O)(=O)O)cc1,inactive,inactive and 57.1 µM (active),–,–,23.7 µM (active) and 54.6 µM (active) and 28.6 µM (active),inactive,inactive,inactive,inactive,29.8 µM (active) and 61.3 µM (active) and 25.5 µM (active),–,inactive,inactive,–,inactive,–,inactive,–,–
CCC1(c2ccccc2)C(=O)NCNC1=O,inactive,inactive,inactive,inactive,inactive,inactive,inactive,inactive,inactive,inactive,inactive,inactive,inactive,inactive,–,inactive,–,–,–
O=C(O)C(=O)O,inactive,inactive and 1.22 µM (active),–,–,inactive,inactive,inactive,inactive,inactive,inactive,inactive,inactive,inactive,–,–,inactive,–,inactive,–
O=C1CN(/N=C/c2ccc([N+](=O)[O-])o2)C(=O)N1,inactive,48.4 µM (active) and 27.3 µM (active) and inactive,inactive,–,27.2 µM (active) and 61.1 µM (active) and 23.7 µM (active),–,inactive,inactive,inactive,30.5 µM (active) and 54.5 µM (active) and 18.8 µM (active),inactive,inactive,inactive,–,inactive,inactive,inactive,–,inactive
Nc1ccc(S(=O)(=O)Nc2nccs2)cc1,inactive,inactive,–,–,inactive,inactive,inactive,inactive,inactive,inactive,inactive,inactive,inactive,inactive,–,–,inactive,–,inactive
Nc1ccc(S(=O)(=O)c2ccc(N)cc2)cc1,inactive,inactive,–,–,inactive,inactive,inactive,inactive,inactive,inactive,inactive,inactive,inactive,inactive,inactive,inactive,inactive,–,inactive
